From article PMC10726135, “HNF4α isoforms regulate the circadian balance between carbohydrate and lipid metabolism in the liver” come the findings set out here.

The full ranking holds about 18,000 sequences; the median of “log2 normalized intensity” is about 0.39, and the highest 2% start at about 6.6. The list comes from a sample in which the highest values are over-represented; it also holds similar and randomly drawn sequences.

The target in this test is T1, HNF4alpha2 (COS-7 nuclear extract) (Homo sapiens, UniProt P41235 1-474).
T1 sequence: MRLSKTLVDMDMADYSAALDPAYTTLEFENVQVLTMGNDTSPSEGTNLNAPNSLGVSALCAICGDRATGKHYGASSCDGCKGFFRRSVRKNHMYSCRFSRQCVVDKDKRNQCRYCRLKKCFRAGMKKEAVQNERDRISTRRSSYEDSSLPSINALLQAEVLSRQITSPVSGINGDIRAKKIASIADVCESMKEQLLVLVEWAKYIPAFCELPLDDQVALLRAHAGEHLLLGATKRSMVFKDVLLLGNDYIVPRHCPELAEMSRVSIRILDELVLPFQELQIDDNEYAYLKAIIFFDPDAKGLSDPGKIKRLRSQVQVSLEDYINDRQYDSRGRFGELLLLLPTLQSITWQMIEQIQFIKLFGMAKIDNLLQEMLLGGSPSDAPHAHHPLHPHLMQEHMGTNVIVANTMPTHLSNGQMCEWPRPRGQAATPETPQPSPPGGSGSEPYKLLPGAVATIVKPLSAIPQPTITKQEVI
Kind of test: protein-binding microarray; COS-7 nuclear extract on double-stranded Agilent 4x180k PBM; binding buffer, salt, pH and temperature not given in the material; high values mean tight binding. The conditions noted are these: chain copies: 2; label: 3' end of strand 1 on the slide; dsDNA, one strand shown. The method, boiled down: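 Nuclear extracts of COS-7 cells transiently transfected with a human HNF4α isoform were applied to a custom Agilent SurePrint G3 4x180k array bearing ~44,000 double-stranded ~60-nt test sequences, each in quadruplicate. The bound protein was imaged on an Agilent G2565CA scanner at 2-µm resolution. Binding signal is the normalized, background-corrected gProcessedSignal from Agilent software.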
Consider “GCTATCTTATCTTTGACCTTACCAGCCCACGCCTAGGGAGATTAGAGTATCGGTCGA”, for which the binding signal is 2.3 log2 normalized intensity. To “TTCCACTGACTTGCAACCTTTGCCCTGTTGGCCTAGGGAGATTAGAGTATCGGTCGA” belongs 6.31 log2 normalized intensity; to “CAGCCTTTGGACTTTGAACTGCAACATCAGGCCTAGGGAGATTAGAGTATCGGTCGA”, 8.26 log2 normalized intensity; to “CTAGTTAAGTCACTGGGCTGATGACCTTTGGCCTAGGGAGATTAGAGTATCGGTCGA”, 6.19 log2 normalized intensity. Next, “GACTTTGAACTTCATGTGTGGTGCAGATTCGCCTAGGGAGATTAGAGTATCGGTCGA”: 1.97 log2 normalized intensity; “GGGCCAGCAAGAGGTGACCCCAGGGCAAAGGCCTAGGGAGATTAGAGTATCGGTCGA”: 2.92 log2 normalized intensity. Take “GGGACTAGCCTTATCTCAGATGAGACTTTGGCCTAGGGAGATTAGAGTATCGGTCGA”: the binding signal was found to be 1.7 log2 normalized intensity. “AAGGTTGGTCTTAGGACCACATGAGTAAACGCCTAGGGAGATTAGAGTATCGGTCGA”: the binding signal came out at -0.756 log2 normalized intensity.

On to “TGCATGCAAAAAGGCTGACCTTTGACTCTCGCCTAGGGAGATTAGAGTATCGGTCGA”, for which the binding signal was 7.57 log2 normalized intensity. Take “TTGGTCTGCTGAGTCTCATGATTAGATTGAGCCTAGGGAGATTAGAGTATCGGTCGA”: the binding signal was 0.746 log2 normalized intensity. Regarding “TTCCTCCCTTGGAATGTGACCTTAGACCCCGCCTAGGGAGATTAGAGTATCGGTCGA”, the binding signal was 8.18 log2 normalized intensity. As for “ATGCATAGAAGTATGTCTGGGATTTGAAGGGCCTAGGGAGATTAGAGTATCGGTCGA”, the binding signal was determined as -0.542 log2 normalized intensity. “AATCGACCTTTAGCACCGTAAGAGAGTATTGCCTAGGGAGATTAGAGTATCGGTCGA”: the binding signal is 3.82 log2 normalized intensity. “CGGGAGGCAAGATAAGGGTAATCACCCCCAGCCTAGGGAGATTAGAGTATCGGTCGA”: the binding signal is 2.34 log2 normalized intensity. For “TCCCTTCCCCCCTCCTCATTGAGAGTTTTAGCCTAGGGAGATTAGAGTATCGGTCGA”, the binding signal came out at 4.2 log2 normalized intensity.

As to “CTGGACTTTGGCTGCAAAATTTGAACAAAAGCCTAGGGAGATTAGAGTATCGGTCGA”, the binding signal came to 1.55 log2 normalized intensity.

As for “GAGGTGTCAGCCACCCCTCCTCCTGGGGGCGCCTAGGGAGATTAGAGTATCGGTCGA”, the binding signal was 2.64 log2 normalized intensity.

Regarding “TAAGAGCTATCAATGACCCATGTTTGCCCTGCCTAGGGAGATTAGAGTATCGGTCGA”, the binding signal amounted to 3 log2 normalized intensity. To “GTCTTAGGGACTAAGCTTGTAGACCAAGGAGCCTAGGGAGATTAGAGTATCGGTCGA” belongs 0.172 log2 normalized intensity; to “CTATCACTGTCTAGCTGTGTAACCCTGGACGCCTAGGGAGATTAGAGTATCGGTCGA”, 1.48 log2 normalized intensity; to “CTCGGCATCATGCCCTTTGGCCCCCAGAGCGCCTAGGGAGATTAGAGTATCGGTCGA”, 6.14 log2 normalized intensity. Take “CTACTACTTGACCTTTGAAACATATCCAGAGCCTAGGGAGATTAGAGTATCGGTCGA”: the binding signal turned out to be 5.48 log2 normalized intensity. “GCCACCCTCCTCTCTGGGTCAAAGGTCATCGCCTAGGGAGATTAGAGTATCGGTCGA”: the binding signal is 9.58 log2 normalized intensity.

For the sequence “CTGAGATAGTCATTCTTCTACAGTGTTTACGCCTAGGGAGATTAGAGTATCGGTCGA”, the binding signal stood at 0.901 log2 normalized intensity. On to “TTTTCAACATATACTTTGAACTTGTTTTTTGCCTAGGGAGATTAGAGTATCGGTCGA”, for which the binding signal worked out at 2.27 log2 normalized intensity. Consider “TCACCCTCTCCACCCCCATGCAAGTTCCCAGCCTAGGGAGATTAGAGTATCGGTCGA”, for which the binding signal was found to be 5.26 log2 normalized intensity.

Take “TTGTCAGTGCCCTATACAGACCTTTGTATAGCCTAGGGAGATTAGAGTATCGGTCGA”: the binding signal was found to be 2.96 log2 normalized intensity. As for “GATGAGTGACCTTTGACCTCAGAGAGCCGGGCCTAGGGAGATTAGAGTATCGGTCGA”, the binding signal worked out at 9.56 log2 normalized intensity. “TTCTGCCCCTTGCTCCTGCTTGCTGGCTTTGCCTAGGGAGATTAGAGTATCGGTCGA”: the binding signal was 1.2 log2 normalized intensity. Regarding “GCATTCCACCAAATCTTACCTAAGGAAGTTGCCTAGGGAGATTAGAGTATCGGTCGA”, the binding signal came out at -0.954 log2 normalized intensity. For the sequence “CAACTCCAAAGTCCAAAGTCCAGTCTTATCGCCTAGGGAGATTAGAGTATCGGTCGA”, the binding signal stood at 8.27 log2 normalized intensity.

For “CAGAGCTGTCGTCCCAGGGCAAAGGTCACCGCCTAGGGAGATTAGAGTATCGGTCGA”, the binding signal is 7.59 log2 normalized intensity. Regarding “AGGAATGAGACATGAATCCATCCCACCTCAGCCTAGGGAGATTAGAGTATCGGTCGA”, the binding signal was determined as -0.775 log2 normalized intensity. In the case of “TACCTGTGCAGATATTTAACCTTTGATCTGGCCTAGGGAGATTAGAGTATCGGTCGA”, the binding signal is 7.34 log2 normalized intensity. Take “CCGCGGCGGGCCCTCGACCTTTGCCCTCCAGCCTAGGGAGATTAGAGTATCGGTCGA”: the binding signal is 9.87 log2 normalized intensity. Regarding “ATCTTTGACCTGGAGCATGACCCTTTGCAGGCCTAGGGAGATTAGAGTATCGGTCGA”, the binding signal came to 2.68 log2 normalized intensity.

Turning to “GCAATGTGGACTTTGTCCTGTGGGCTGTAAGCCTAGGGAGATTAGAGTATCGGTCGA”, the binding signal was 7.35 log2 normalized intensity. “CACTCTGGTGCCCTCTGAGTGTTTGACCTTGCCTAGGGAGATTAGAGTATCGGTCGA”: the binding signal turned out to be 5.15 log2 normalized intensity.

In the case of “AGGTTAAGACTTTGAATCAGTAAATATTTGGCCTAGGGAGATTAGAGTATCGGTCGA”, the binding signal worked out at 0.901 log2 normalized intensity.

With “TAAACTTTTGATTGCTTAGGCTCTTGTTATGCCTAGGGAGATTAGAGTATCGGTCGA”, the binding signal was -0.703 log2 normalized intensity.

Regarding “TGAATATGTACATGGACTTTGAACCAAGATGCCTAGGGAGATTAGAGTATCGGTCGA”, the binding signal was 8.36 log2 normalized intensity. Next, “GGTGAGGGTTACAGGTGGACAAACAGGCTGGCCTAGGGAGATTAGAGTATCGGTCGA”: -0.829 log2 normalized intensity; “CCCTCCCCCCACTCAAAATAGGAGTTAAGGGCCTAGGGAGATTAGAGTATCGGTCGA”: 2.45 log2 normalized intensity.
